We go through 13 compounds from PubChem BioAssay.

Active and inactive are the calls of the source.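 Rule for the calls, unless noted: active = inhibition above 20% together with a positive visual image hit; inconclusive = visual image hit but inhibition not above 20%; inactive = no visual image hit.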

A short description of experiment [1]: inhibitors of TNFa-induced NFkB p65 translocation, primary screen, imaging, HUVEC, MLSMR starter and 10KST1 sets (AID 438).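 For inhibition: signal is the nuclear over cytoplasmic p65 intensity ratio per well.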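 Note: compound added about 3h40 before a 20 min TNFalpha stimulation.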 As to conditions: HUVEC TNFa-induced p65 nuclear translocation; cell count: measured here: nuclei count (cytotoxicity indicator), at 2.08 µM; inhibition: at 2 µM, stronger effect = higher value, 0% TNFa-plus-vehicle, 100% no-TNFa wells.
Experiment [2] is described as follows: inhibitors of mutant huntingtin aggregation, primary screen, imaging, exon1htt(103Q)mCFP cells, high-content imaging (AID 483;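 active = visual image review flags a hit and inhibition of aggregation exceeds 20%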;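 note: compound exposure lasted 3 days before fixation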;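 for nuclei count: percent of the per-plate median nuclei count of sample wells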). Particulars: exon1htt(103Q)mCFP cell line, aggregate imaging, at 2 µM; inhibition of aggregation: stronger effect = higher value; nuclei count: measured here: cell count, toxicity.
Experiment [3] can be described thus: inhibitors of E-selectin induction by TNFa, primary screen, imaging, HUVEC, immunofluorescence, MLSMR starter and 10KST1 sets (AID 487;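 active = visually confirmed hit in the image check and inhibition above 20%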;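 for inhibition: signal is fraction of cell area covered by stained E-selectin grains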;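 for nuclei count: 100% = median nuclei count of all wells on the same plate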). As to conditions: HUVEC TNFalpha-induced E-selectin immunofluorescence imaging, at 2 µM; inhibition: stronger effect = higher value; nuclei count: measured here: cell number, toxicity.
The target in experiment [4] is Voltage-gated potassium channel subunit beta-2 (Rattus norvegicus) (UniProt P62483). The experiment can be described thus: KvBeta enzyme negative modulators, primary screen, biochemical, NADPH fluorescence (AID 622;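 active = fluorescence slope higher than the sample average by over 3 SD, cut at about -0.22 in these data, passing the limit was not always enough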;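 note: slope of raw intensity against log time taken from 70 to 1610 s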). Particulars: recombinant KvBeta, 4-cyanobenzaldehyde reduction, at 10 µM, stronger effect = higher value.
Sequence of Voltage-gated potassium channel subunit beta-2 (Rattus norvegicus) (P62483 whole entry, looked up): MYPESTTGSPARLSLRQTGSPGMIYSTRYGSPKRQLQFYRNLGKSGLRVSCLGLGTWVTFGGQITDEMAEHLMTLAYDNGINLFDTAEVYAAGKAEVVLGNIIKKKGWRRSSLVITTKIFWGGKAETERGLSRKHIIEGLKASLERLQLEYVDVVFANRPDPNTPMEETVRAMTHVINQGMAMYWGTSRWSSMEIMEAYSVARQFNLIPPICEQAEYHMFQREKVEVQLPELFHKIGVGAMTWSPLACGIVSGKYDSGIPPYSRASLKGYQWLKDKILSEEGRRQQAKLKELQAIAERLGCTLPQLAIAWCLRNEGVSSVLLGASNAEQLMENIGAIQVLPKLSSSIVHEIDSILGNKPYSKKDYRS
Experiment [5] has the same target. Put plainly: KvBeta positive modulators, primary screen, biochemical, NADPH fluorescence (AID 623;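 active = NADPH fluorescence slope more negative than the mean of all samples by about 3 SD, 99.7% confidence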;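 note: fluorescence intensity change per second fitted from 20 to 320 s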). Particulars: Recombinant KvBeta, NADPH fluorescence decrease slope, 10 min; at 10 µM; stronger effect = lower value.
Experiment [6] addresses Alpha-2C adrenergic receptor (Homo sapiens) (UniProt P18825). Put plainly: modulators of alpha2C/GIRK thallium flux, primary screen, cell-based, HEK293 alpha2C/GIRK1/2 (AID 624;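 active = fluorescence slope after compound addition differing from the mean of all screened samples at 99.7% confidence, in either direction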;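 note: slope of fluorescence ratio to pre-addition baseline per second over 15 to 24 s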). As to conditions: thallium flux BTC fluorescence, at 10 µM, actives lie on both sides.
The nature of experiment [7]: inhibitors of Sendai virus-induced IRF3 signaling, primary screen, TLR/RLR signaling modifier project, cell-based, Sendai virus stimulus, luciferase, 10K MLSCN set (AID 602276;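 active = inhibition at or above 50% at 10 µM; inactive = inhibition below 50%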;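 note: firefly luciferase from ISG56 promoter only with Renilla not read in this screen; 0% = Sendai virus plus DMSO and 100% = medium plus DMSO without virus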). As to conditions: HEK293 RL24 IRF3 luciferase reporter, at 10 µM, stronger effect = higher value. In general terms: Reporter assays use an easily measured gene product as a stand-in for the process of interest.

The nature of experiment [8]: inhibitors of poly I:C-induced TLR3 signaling, primary screen, cell-based, poly I:C stimulus, luciferase, 10K MLSCN set (AID 602277;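 active = inhibition of the reporter signal at or above 50%; inactive = inhibition below 50%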). Particulars: HEK293-TLR3 RL24 IRF3 luciferase reporter, at 10 µM, stronger effect = higher value.

Sequence of Alpha-2C adrenergic receptor (Homo sapiens) (P18825 whole entry, looked up): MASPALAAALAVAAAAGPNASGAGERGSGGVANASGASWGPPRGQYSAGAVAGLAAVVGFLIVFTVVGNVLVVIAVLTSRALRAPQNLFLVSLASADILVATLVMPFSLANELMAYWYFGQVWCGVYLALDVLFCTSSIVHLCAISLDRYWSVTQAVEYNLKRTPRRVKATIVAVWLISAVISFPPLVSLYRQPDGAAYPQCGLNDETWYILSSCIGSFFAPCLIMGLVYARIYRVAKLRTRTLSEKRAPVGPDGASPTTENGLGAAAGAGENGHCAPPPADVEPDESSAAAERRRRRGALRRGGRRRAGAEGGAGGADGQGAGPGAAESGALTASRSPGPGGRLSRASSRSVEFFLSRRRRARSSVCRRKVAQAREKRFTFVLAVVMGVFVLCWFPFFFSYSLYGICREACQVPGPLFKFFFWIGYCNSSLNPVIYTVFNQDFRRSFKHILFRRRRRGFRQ

Broadly, the inhibition is the relative decrease from the control value, in per cent. As for `Cc1ccc(NC2=NC3(CCCCC3)N=C(N)N2)c(C)c1`, the cell count in experiment [1] amounted to 530. Also, the inhibition in experiment [1] is -4.7% (inactive); in experiment [3], -59.7% (inactive); in experiment [7], -10.3% (inactive); in experiment [8], 8.58% (inactive). Further, in experiment [2], the inhibition of aggregation was 4.5% (inactive). In addition, the nuclei count is 76.2% in experiment [2] and 99.3% in experiment [3]. Also, in experiment [4], the fluorescence slope is -0.598 (inactive). For the same compound, the NADPH fluorescence slope in experiment [5] was -4.3e-05 (inactive). Further, the slope in experiment [6] is 0.00486 (inactive).
As to `COc1ccc(-n2c(Cc3cccn3C)nnc2SCC(=O)Nc2ccc(Cl)cc2)cc1`, the cell count in experiment [1] was 678. In addition, the inhibition in experiment [1] was -5.8% (inactive); in experiment [3] it was -22.9% (inactive); in experiment [7] it was 11.4% (inactive); in experiment [8], 23.2% (inactive). Besides, in experiment [2], the inhibition of aggregation was 8.1% (inactive). For the same compound, the results for the nuclei count in experiment [2] and in experiment [3] were 85% and 119%, respectively. In addition, the fluorescence slope in experiment [4] was -0.567 (inactive). The NADPH fluorescence slope in experiment [5] was -5e-06 (inactive). Moreover, the slope in experiment [6] is 0.0052 (inactive).
Consider `CCN(CC)c1ccc(NC(=O)CN2C(=O)CC(C)(C)S(=O)(=O)c3ccccc32)c(C)c1`, for which the cell count in experiment [1] stood at 879. Further, the inhibition was 5.8% (inactive) in experiment [1], -63.3% (inactive) in experiment [3], 10.9% (inactive) in experiment [7] and -2.32% (inactive) in experiment [8]. Also, the inhibition of aggregation in experiment [2] was 30.2% (inactive). In addition, the nuclei count in experiment [2] stood at 60.8%; in experiment [3], 125%. Besides, the fluorescence slope in experiment [4] was -0.465 (inactive). In addition, the NADPH fluorescence slope in experiment [5] was -2.5e-05 (inactive). Also, the slope in experiment [6] was 0.00659 (inactive).
Consider `CCCCn1c(NCc2ccccc2O)nc2ccccc21`, for which the cell count in experiment [1] came out at 790. Also, the inhibition in experiment [1] is -6.4% (inactive); in experiment [3], -63% (inactive); in experiment [7] it was 0.354% (inactive); in experiment [8], 25.3% (inactive). For the same compound, the inhibition of aggregation in experiment [2] was 14.4% (inactive). In addition, the nuclei count was determined as 107% in experiment [2] and 120% in experiment [3]. For the same compound, the fluorescence slope in experiment [4] is -0.567 (inactive). Moreover, in experiment [5], the NADPH fluorescence slope was -5.9e-06 (inactive). Further, the slope in experiment [6] is 0.00728 (inactive).
Consider `O=C(Cn1nc(Cc2ccncc2)c2ccccc2c1=O)N1CCN(C(=O)c2ccco2)CC1`, for which the cell count in experiment [1] is 780. Further, the inhibition is -7.3% (inactive) in experiment [1], -15.2% (inactive) in experiment [3], -0.346% (inactive) in experiment [7] and 21.1% (inactive) in experiment [8]. Also, the inhibition of aggregation in experiment [2] was -29.3% (inactive). For the same compound, the nuclei count in experiment [2] is 110%; in experiment [3], 112%. Further, the fluorescence slope in experiment [4] was -0.58 (inactive). Moreover, in experiment [5], the NADPH fluorescence slope was -2.7e-05 (inactive). Moreover, in experiment [6], the slope was 0.0062 (inactive).
With `CSc1nc(C)cc(Oc2ccc(=O)n(C)n2)n1`, in experiment [1], the cell count came out at 380. The inhibition in experiment [1] is -0.7% (inactive); in experiment [3], -30.2% (inactive); in experiment [7], 1.26% (inactive); in experiment [8], 22.5% (inactive). Also, the inhibition of aggregation in experiment [2] is 1.1% (inactive). Besides, the nuclei count in experiment [2] stood at 101%; in experiment [3], 109%. For the same compound, in experiment [4], the fluorescence slope is -0.478 (inactive). Also, the NADPH fluorescence slope in experiment [5] was -4.2e-06 (inactive). In addition, the slope in experiment [6] was 0.00506 (inactive).
In the case of `CC(C)c1nccn1S(=O)(=O)c1cc(Cl)ccc1Cl`, the cell count in experiment [1] was 582. Moreover, the inhibition in experiment [1] was -11.9% (inactive); in experiment [3], 20.8% (inactive); in experiment [7], 8.92% (inactive); in experiment [8], 31% (inactive). Besides, the inhibition of aggregation in experiment [2] is 6.2% (inactive). Also, the nuclei count worked out at 110% in experiment [2] and 122% in experiment [3]. Moreover, the fluorescence slope in experiment [4] was -0.422 (inactive). Besides, in experiment [5], the NADPH fluorescence slope was -4.2e-05 (inactive). In addition, the slope in experiment [6] is 0.0045 (inactive).
With `CCc1nnc(NC(=O)c2cc3c(s2)CCCCC3)s1`, the cell count in experiment [1] was 662. Further, the inhibition in experiment [1] is 4.4% (inactive); in experiment [3] it was -89.1% (inactive); in experiment [7], -50.8% (inactive); in experiment [8], -103% (inactive). Also, in experiment [2], the inhibition of aggregation is 4.1% (inactive). The nuclei count is 131% in experiment [2] and 108% in experiment [3]. For the same compound, the fluorescence slope in experiment [4] is -0.406 (inactive). In addition, in experiment [5], the NADPH fluorescence slope is -0.000125 (inactive). Moreover, the slope in experiment [6] was 0.00621 (inactive).
Regarding `CCOc1cccc2cc(C(=O)N3CCN(C/C=C/c4ccccc4)CC3)c(=O)oc12`, in experiment [1], the cell count came out at 596. In addition, the inhibition in experiment [1] was -3.6% (inactive); in experiment [3] it was -80.4% (inactive); in experiment [7], 1.41% (inactive); in experiment [8], -10.8% (inactive). For the same compound, in experiment [2], the inhibition of aggregation was -2.4% (inactive). The nuclei count came out at 103% in experiment [2] and 133% in experiment [3]. Also, the fluorescence slope in experiment [4] was -0.236 (inactive). Moreover, in experiment [5], the NADPH fluorescence slope was -4e-05 (inactive). Also, in experiment [6], the slope was 0.00413 (inactive).
With `CCc1[nH]nc2c1C(c1ccncc1)C(C#N)=C(N)O2` (stereo not drawn), the cell count in experiment [1] came out at 355. The inhibition in experiment [1] is 2.9% (inactive); in experiment [3], -29.1% (inactive); in experiment [7], -2.35% (inactive); in experiment [8], 3.94% (inactive). Also, in experiment [2], the inhibition of aggregation was -6% (inactive). Further, the nuclei count in experiment [2] came to 109%; in experiment [3] it was 123%. Further, the fluorescence slope in experiment [4] was -0.507 (inactive). Also, the NADPH fluorescence slope in experiment [5] is -3.3e-05 (inactive). Moreover, the slope in experiment [6] was 0.00643 (inactive).
`COC(=O)CSc1nc2ncc(Cl)cc2[nH]1`: the cell count in experiment [1] is 542. Moreover, the inhibition in experiment [1] is 8.6% (inactive); in experiment [3] it was -49.2% (inactive); in experiment [7] it was 15.8% (inactive); in experiment [8], 25.3% (inactive). For the same compound, the inhibition of aggregation in experiment [2] is -23.3% (inactive). Besides, the nuclei count in experiment [2] and in experiment [3] was 106% throughout. Moreover, in experiment [4], the fluorescence slope was -0.462 (inactive). In addition, the NADPH fluorescence slope in experiment [5] is -6.4e-05 (inactive). In addition, the slope in experiment [6] was 0.00642 (inactive).
In the case of `CC1CN(Cc2nc3c(c(=O)[nH]c(=O)n3C)n2CC(N)=O)CC(C)O1` (stereo not drawn), the cell count in experiment [1] is 780. In addition, the inhibition in experiment [1] was -7.4% (inactive); in experiment [3], -33% (inactive); in experiment [7], 12.8% (inactive); in experiment [8] it was 20.4% (inactive). In addition, in experiment [2], the inhibition of aggregation is -1.9% (inactive). The figures for the nuclei count in experiment [2] and in experiment [3] were 112% and 111%, respectively. For the same compound, the fluorescence slope in experiment [4] is -0.567 (inactive). Also, the NADPH fluorescence slope in experiment [5] is -3.9e-05 (inactive). In addition, the slope in experiment [6] is 0.00597 (inactive).
Consider `CC1(C)CC(=O)CC(C2(O)C(=O)N(Cc3ccccc3)c3ccccc32)O1` (stereo not drawn), for which the cell count in experiment [1] stood at 500. Further, the inhibition was -2.4% (inactive) in experiment [1], -9.4% (inactive) in experiment [3], -9.58% (inactive) in experiment [7] and -5.31% (inactive) in experiment [8]. Moreover, the inhibition of aggregation in experiment [2] was -3.9% (inactive). In addition, the nuclei count in experiment [2] is 82.2%; in experiment [3] it was 120%. Moreover, the fluorescence slope in experiment [4] is -0.548 (inactive). Also, the NADPH fluorescence slope in experiment [5] is 1.3e-05 (inactive). Also, the slope in experiment [6] was 0.00527 (inactive).
